Laboratory results reported in the supplement of paper PMC6555819.

Columns and labels:
Test in all cases: PBM binding z-score (relative to random genomic background probes); higher = stronger binding; sequences stand for … in GC…GCGATTGACAGCGTAGAATGAAGG
[1] = system: RARb homodimer (NR concentration 270 nM)
Outline: (§1)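 Custom Agilent 4×180K protein-binding microarrays carried double-stranded probes. Their 34-nt variable regions held direct-repeat seeds, single-nucleotide variants, half-site ablations and random human genomic background sequences. Arrays were incubated 1 h with ligand-free nuclear receptor dimers in PBS pH 7.4, 2% milk, 0.02% Triton X-100, 1 mM DTT, 0.2 mg/mL BSA and 0.4 mg/ml salmon testes DNA. Antibodies against each partner (one per run) detected binding, and scanned fluorescence was regression-normalized. Binding z-scores use random background probes as reference.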

[2] = system: RARg:RXRa (NR concentration 270 nM, RXRa partner concentration 90 nM)
Outline: as §1

[3] = system: RARg homodimer (NR concentration 270 nM)
Outline: as §1

[4] = system: RXRa DBDmut IVT, anti-RXR (DBD mutation: RXRa K156A/R161A, NR concentration 90 nM)
Outline: as §1

[5] = system: RXRa homodimer (NR concentration 180 nM)
Outline: as §1

[6] = system: THRa:RXRa (NR concentration 90 nM, RXRa partner concentration 90 nM)
Outline: as §1

[7] = system: THRa homodimer (NR concentration 90 nM)
Outline: as §1

[8] = system: VDR homodimer (NR concentration 270 nM)
Outline: as §1

Sequence | PBM binding z-score [1] | PBM binding z-score [2] | PBM binding z-score [3] | PBM binding z-score [4] | PBM binding z-score [5] | PBM binding z-score [6] | PBM binding z-score [7] | PBM binding z-score [8]
AGAATGAGGTTACCCAAGATCAGGGAAACGCTTG | 0.82 | 1.93 | 1.6 | 1.06 | 2.36 | 3.28 | 0.843 | 0.242
CCTAGCAGGCCCATCTGGGTCACTCAAGGCTTGA | 1.64 | 0.5 | 0.267 | -1.2 | 0.768 | 2.23 | 0.0226 | -0.0686
GCAGACAAGTGAAACGCAGGTAACTCAGGGTGGC | -1 | -0.267 | -0.436 | -0.633 | 0.115 | 0.682 | -0.967 | -0.593
CGTCCAAGGTCAAGGTCAGCGAAAGAGACTCGAA | 5.23 | 6.94 | 7.94 | 3.44 | 6.74 | 4.14 | 3.58 | 3.19
ATCTCTAGGTAACAAGTTCAGTAAAAGAGAGGAC | 2.18 | 1.21 | 1.6 | 1.08 | 1.1 | 1.85 | 1.12 | 2.15
TCATATAGGTAAATGCAAGGTGAAAGTCCGATCT | 1.3 | 1.09 | 0.776 | 1.93 | 1.36 | 2.64 | 1.5 | 0.698
TTACCAAGGTGAGCTTAGGTCGTTGATCCAACTC | 1.27 | 0.36 | 0.732 | -0.17 | 0.352 | 3.88 | 0.952 | -0.0607
CTGGAAAGGTCGTGCTCAGGTGAGTATACCAAAC | 2.76 | 5.06 | 3.97 | 1.91 | 4.95 | 4.09 | 0.923 | 0.759
TCTATTAGTAGAAGGGCAACCGACGAGTCCGTTT | 0.923 | 0.406 | 0.636 | 1.23 | 0.785 | -0.0492 | -0.359 | 1.18
CGTCAAAGTTCAACTAAGATAACGTAAAGCACGC | 3.75 | 5.82 | 6.58 | 4.65 | 5.25 | 2.98 | 0.329 | 3.75
GCTTGTAGATCAAGATTAAGAAAGACTAAGCTAA | -1.07 | -0.362 | -0.206 | -0.488 | -0.324 | -0.364 | -0.81 | -0.356
ACTAGCAGGCCAAGTTGGGGTCACTCAAACAAAG | 3.81 | 4.97 | 3.25 | 0.825 | 5.2 | 4.16 | 2.89 | 3.34
CCTTGCAGGCCAGGGTCACTCAAGCATTTCGCTT | 2.93 | 3.21 | 2.83 | 0.484 | 3.43 | 2.76 | 1.07 | 1.18
TCATATAGGTAAATGCTAGGTGACAGTCCGATCT | 0.444 | 0.642 | 0.401 | 1.28 | 0.653 | 1.4 | 0.389 | 0.525
CGATCTAGGTCAAGGACAGTGAATCTCCGCACGC | 2.75 | 3.6 | 4.45 | 1.55 | 2.2 | 3.07 | 2.46 | 0.43
GCTGCTAGGTGAACTGATGGTCAGCTAAAGCTCG | 0.715 | 0.956 | 0.47 | -0.22 | 0.333 | 1.03 | -0.574 | -0.742
ATCGGAAGGTCGTGAGGTGAGTATACAGAAAGGC | 2.27 | 3.03 | 2.55 | 0.762 | 3.05 | 2.83 | 1.76 | 1.04
ATCTCTAGGTAATACTCAGTTCAGTGAAGAACGC | 1.14 | 0.732 | 0.671 | 0.98 | 0.582 | 1.37 | 1.33 | 1.89
CCTAGCAGGCCAATCTGAGTCACTCAAGGCTTGA | -0.614 | -0.539 | -0.118 | 0.122 | -0.769 | -0.175 | -0.499 | -0.793
CCTGCTGGGTCAATGGTCAGCTAAAGCAGCTCGC | 2.5 | 3.24 | 3.33 | 0.787 | 2.48 | 1.26 | -0.14 | -0.211
ATACCAAGGTGATCGTGAGGTCATTGATACTAAC | 4.17 | 4.94 | 3.31 | 1.63 | 3.99 | 4.6 | 4.6 | 4.77
GCAGACACGTGAAACGCAGGTAACTCAGGGTGGC | -0.78 | -0.43 | -0.333 | -0.425 | -0.324 | 0.299 | -0.673 | -0.988
TCTCGGAGGACACGAAAGGTAAGAGCTCGACATC | 0.782 | 0.65 | 1.6 | 0.729 | 0.0654 | 2 | 0.0945 | -0.863
CAAACTAGGACACGAAAGGTCAAAGTCGAATGAC | 4.86 | 5.9 | 5.66 | 1.45 | 6.74 | 4.08 | 1.94 | 2.91
CTGACTGGGGCAGAAAGGTTACCATACCATCCGG | 2.57 | 2.08 | 1.66 | -0.154 | 1.88 | 1.34 | -0.00368 | 0.339
ATCTCGAGGTAACAAGTTCAGTGAAAGAGAGGAC | 1.83 | 2.13 | 1.42 | 0.518 | 1.15 | 2.31 | 0.969 | 2.28
CCTACTGGGCCATTCAGAGGTCATTCATCATATG | 4.11 | 4.47 | 2.94 | 0.971 | 3.37 | 3.14 | 1.51 | 3.85
CCGAGTAGGTTATGGGGCATTCATGCAACGGTGA | 0.909 | 0.699 | 0.725 | 0.0977 | 0.697 | 0.148 | -0.334 | 0.21
